# Experimental data published in PubChem BioAssay AID463173 (ICCB-Longwood Screening Facility, Harvard Medical School, 2010).
# Among all 52,000 compounds or so, about 4,300 (8.3%) were called active. Rule as the data show it: active = survival mostly below about 52% (no sharp cut-off); inactive = mostly above about 56%. Shown is part of a subset that was picked to be rich in actives.
# Test system: DeltatarO mutant
# Assay: growth inhibition of S. aureus wild type versus tarO mutant, primary screen, teichoic acid synthesis inhibitors, RN4220, OD600 (AID 463173)
# Conditions: OD600, 18 h, stronger effect = lower value, screened at 18.75 µg/mL (by protocol)
row,Compound,survival
1,CCc1ccccc1NC(=O)C1CCN(C(=O)N2CC(C)Oc3ccc(Cl)cc32)CC1 (centres undefined),55% (active)
2,COc1ccccc1Nc1nc(-c2ccccc2F)nc2ccccc12,73% (inactive)
3,CCCC(C(=O)NC1CCCC1)N(Cc1ccccc1)C(=O)Cn1nnc(-c2ccc(C)o2)n1 (centres undefined),66% (inactive)
4,COc1ccc(NCc2nnc3n2CCCCC3)c(OC)c1,100% (inactive)
5,CCC(=O)Nc1ccc2nc(SCc3ccc(C)cc3)sc2c1,84% (inactive)
6,Cn1nnc2c(NCc3ccc(Cl)cc3)ncnc21,81% (inactive)
7,Cc1nn(C(=O)c2ccc(Cl)cc2)c(C)c1S(=O)(=O)N1CCCCCC1,80% (inactive)
8,CSc1ccc(C(=O)Nc2ccc(-c3nc4ccccc4s3)c(O)c2)cc1,32% (active)
9,COc1ccccc1CNC(=O)Cn1c(=O)ccc2cc(S(=O)(=O)N3CCCC3)ccc21,69% (inactive)
10,COc1ccc(C2CC(=O)c3cc(-c4nc(-c5ccc(Cl)cc5)cs4)c(=O)[nH]c3C2)cc1 (centres undefined),167% (inactive)
11,Cc1ccc(Cl)cc1NC(=O)c1cc(S(=O)(=O)N2CCCCCC2)cn1C,71% (inactive)
12,CCOCCCNC(=O)C(c1ccc(OC)cc1)N(Cc1cccs1)C(=O)c1ccc(NC(C)=O)cc1 (centres undefined),53% (inactive)
13,Cc1ccc(S(=O)(=O)c2nnn3c2nc(N(C)Cc2ccccc2)c2cc(Cl)ccc23)cc1C,108% (inactive)
14,CCOc1ccccc1NC(=O)c1c(NC(=O)c2cccc(C)c2)sc2c1CCCC2,76% (inactive)
15,COc1ccc(CCN2C(=O)N(c3ccc(F)cc3)C(=O)C2CC(=O)Nc2ccc(F)c(F)c2)cc1 (centres undefined),61% (inactive)
16,COc1ccc2oc(=O)cc(CN3CCN(C(=O)c4ccccc4F)CC3)c2c1,36% (active)
17,Cc1nc2ccc(NC(=O)C3CC3)cc2c(=O)n1Cc1ccc(F)cc1,74% (inactive)
18,C/C(Cc1nc2ccccc2[nH]1)=N/Nc1ccccc1,2% (active)
19,Nc1nc(SCC(=O)Nc2cccc(C(F)(F)F)c2)n[nH]1,63% (inactive)
20,COc1cccc(-c2cn3c(n2)sc2cc(C(=O)NCc4cccs4)ccc23)c1,57% (inactive)
21,Cc1ccc(N2CC(NC(=O)CCc3ccccc3)CC2=O)cc1 (centres undefined),20% (active)
22,COc1ccc(N2CCN(C(=O)Cc3coc4ccc(C)cc34)CC2)cc1,105% (inactive)
23,O=C(NC1CCCCCC1)C1CCN(C(=O)N2CCOc3ccccc32)CC1,76% (inactive)
24,CCOc1ccc(C=Nc2ccc3c(c2)ncn3C)cc1,96% (inactive)

row,Compound,survival
1,Cn1c(=O)c2c(-c3ccccc3Cl)n(-c3cc(Cl)ccc3O)cc2n(C)c1=O,53% (active)
2,COc1ccc(NC(=O)CSc2nnc(-c3ccncc3)n2-c2ccccc2)cc1,77% (inactive)
3,Oc1cccc(Nc2nc(-c3ccccc3)nc3ccccc23)c1,10% (active)
4,COc1ccc(CCN(Cc2nc3ccccc3c(=O)[nH]2)C(=O)C(C)C)cc1,101% (inactive)
5,Cc1ccc(-c2nc(CCNC(=O)C(=O)Nc3c(C)cccc3C)cs2)cc1,8% (active)
6,O=C(CN1Cc2ccccc2C1=O)Nc1cc(F)ccc1F,81% (inactive)
7,CC(=O)Nc1nonc1-c1nnc(SCC(=O)Nc2ccc(F)cc2F)n1-c1ccccc1,13% (active)
8,O=C1CNC(=O)N1Cc1ccc(F)cc1,108% (inactive)
9,Cn1ccc2cc(S(=O)(=O)N3CCC(C(=O)NCCc4ccccc4)CC3)ccc21,89% (inactive)
10,Cc1ccc(NC(=O)Cn2c(=O)n(Cc3nc(-c4ccccc4)no3)c(=O)c3cc4c(cc32)OCO4)cc1C,77% (inactive)
11,O=C(CC(c1ccccc1)c1ccccc1)N1CCN(Cc2ccc3c(c2)OCO3)CC1,67% (inactive)
12,COc1ccc(OC)c(CNC(=O)c2ccc(NC(=O)c3nsc4ccccc34)cc2)c1,80% (inactive)
13,CCCOc1ccc(C2c3c(-c4ccccc4O)n[nH]c3C(=O)N2CCc2ccccc2)cc1OCC (centres undefined),53% (inactive)
14,COC(=O)c1ccc2c(=O)n(CCCCCC(=O)N3CCN(c4ccc(Cl)cc4)CC3)c(=O)[nH]c2c1,116% (inactive)
15,Cc1cccc(N2CCN(c3ncnc4c3nc3n4CCCCC3)CC2)c1C,95% (inactive)
16,CN1CCN(C(=O)C2CCCCC2C(=O)O)CC1 (centres undefined),78% (inactive)
17,O=C1C2=C(Nc3ccccc3SC2c2c(F)cccc2Cl)c2ccccc21 (centres undefined),94% (inactive)
18,CCN1CCN(C(=O)c2cnn(-c3cccc(Cl)c3)c2C2CCN(C(=O)OC(C)(C)C)CC2)CC1,74% (inactive)
19,O=S(=O)(c1ccc2nc(N3CCN(c4cccc(Cl)c4)CC3)ccc2c1)N1CCCCC1,81% (inactive)
20,O=C(CS(=O)(=O)c1cccc2nsnc12)Nc1ccccc1Cl,71% (inactive)
21,CCSc1nnc2n(-c3cccc(C)c3)c(=O)c3c4c(sc3n12)CCCC4,71% (inactive)
22,Cc1cc(-c2ccc(C)c(S(=O)(=O)NCc3cccs3)c2)on1,72% (inactive)
23,COc1ccc(C2=NC(C)(C)N(CC(=O)Nc3cccc(C)c3)C2=O)cc1,76% (inactive)
24,CCOc1ccc(NC(=O)Nc2ccc3snnc3c2)cc1,110% (inactive)

row,Compound,survival
1,COc1ccc(OC)c(NC(=O)Cn2c(=O)c3cccn3c3ccccc32)c1,41% (active)
2,CCCCNC(=O)CSc1nc2cc3c(cc2c(=O)n1Cc1ccc(C(=O)NCCc2ccc(OC)c(OC)c2)cc1)OCO3,85% (inactive)
3,CC1CCCN(S(=O)(=O)c2ccc3c(c2)CCN3C(=O)CCC(=O)O)C1 (centres undefined),96% (inactive)
4,Cc1c(C(=O)N(Cc2ccccc2F)C2CCS(=O)(=O)C2)oc2ccccc12 (centres undefined),84% (inactive)
5,O=C(NCCc1ccccc1)c1ccc2c(c1)N(Cc1ccccc1Cl)C(=O)c1ccccc1S2,94% (inactive)
6,CCCN(c1ccc(C(C)C)cc1)S(=O)(=O)c1ccc2c(c1)oc(=O)n2CC(=O)OCC,73% (inactive)
7,N#C/C(=C\c1ccc(Cl)cc1Cl)c1nc(-c2cccc(Cl)c2)cs1,79% (inactive)
8,Cc1ccc(NC(=O)Cn2c(-c3cncs3)nc3ccccc32)c(Br)c1,63% (inactive)
9,CCN(CC)c1ccc2cc(-c3nnc(-c4cccc(Cl)c4)o3)c(=O)oc2c1,69% (inactive)
10,COc1ccc(OCC2c3cc(OC)c(OC)cc3CCN2C(=O)c2ccc(F)cc2)cc1 (centres undefined),94% (inactive)
11,COc1ccc(C)cc1NC(=O)CN1C(=O)COc2ccc(S(=O)(=O)N3CCOCC3)cc21,98% (inactive)
12,CC1=Nc2cc(C(=O)N3CCCCC3)ccc2Sc2ccc(C)cc21,48% (inactive)
13,CCS(=O)(=O)c1ncc(N(Cc2ccc(F)cc2)Cc2ccco2)c(C(=O)Nc2cc(C)ccc2C)n1,58% (inactive)
14,COc1cccc2c1Oc1ncccc1N(C(=O)CCC(=O)NCc1ccc(OC(C)C)cc1)C2,83% (inactive)
15,COc1ccc2[nH]cc(CCN=C(NC(=O)c3ccccc3F)Nc3nc(C)cc(C)n3)c2c1,99% (inactive)
16,CCc1cccc(NC(=O)CSc2n[nH]c(-c3ccccc3Cl)n2)c1,66% (inactive)
17,O=C(c1cn(CCOc2ccc(Cl)cc2)c2ccccc12)C1CCCCC1,14% (active)
18,Cc1c(C(=O)Nc2cc(F)ccc2F)sc2nc(-c3ccc(F)cc3)cn12,107% (inactive)
19,CC(Sc1nccn1C)C(=O)Nc1ccccc1C#N (centres undefined),85% (inactive)
20,COC(=O)c1c(NC(=O)CCCOc2cccc(C)c2)sc2c1CCC2,15% (active)
21,COc1cc(CN2CCN(S(=O)(=O)c3ccccc3)CC2)cc(OC)c1O,57% (inactive)
22,Cc1ccc(CCNC(=O)c2sc3ncccc3c2-n2c(C)ccc2C)cc1,64% (inactive)
23,COc1cc(NC(=O)c2oc3c(c2C)-c2nn(Cc4cccc(Cl)c4)cc2CC3)cc(OC)c1,78% (inactive)
24,Cc1ccc(-n2ncc(C(=O)N3CCN(C4CCCCC4)CC3)c2C2CCN(C(=O)OC(C)(C)C)CC2)cc1,82% (inactive)

row,Compound,survival
1,Cc1ccc(Nc2nc3nonc3n3cnnc23)cc1Cl,70% (inactive)
2,O=C(CN(Cc1ccccc1)C(=O)Cn1nnc(-c2ccc(F)cc2)n1)NC1CCCC1,70% (inactive)
3,COc1ccccc1Nc1nn2c(=O)c3ccc(C(=O)NCCCOC(C)C)cc3nc2s1,71% (inactive)
4,CC1CCCN(Cc2c(O)ccc3c(=O)c(Oc4ccccc4Cl)c(C(F)(F)F)oc23)C1 (centres undefined),88% (inactive)
5,COc1ccccc1C(=O)Nc1ccc(OCc2cc(=O)n3cccc(C)c3n2)cc1,94% (inactive)
6,CCOC(=O)c1c(NC(=O)CCCOc2ccc(C(C)(C)C)cc2)sc2c1CCC2,9% (active)
7,CCOC(=O)c1c(NC(=O)c2cc3ccccc3c(=O)o2)sc2c1CCCC2,45% (active)
8,Cc1ccc(Cn2cc(CCC(=O)NCc3ccccc3F)c3ccccc32)cc1,77% (inactive)
9,O=C(Nc1nc2nc(-c3ccccc3)cc(=O)n2[nH]1)c1ccc(Cl)cc1,65% (inactive)
10,COc1cc(NC(=O)c2cc3cc4ccc(C)cc4nc3o2)cc(OC)c1OC,89% (inactive)
11,CCc1cccc(NC(=O)CN2c3ccccc3S(=O)(=O)c3ccccc32)c1,72% (inactive)
12,O=S(=O)(Nc1ccc(Cl)cc1)c1ccc(NS(=O)(=O)c2ccc3c(c2)OCCO3)cc1,38% (active)
13,O=C1CC(c2ccccc2)Cc2[nH]c(=O)c(C(=O)Nc3ccc(OC(F)(F)F)cc3)cc21 (centres undefined),163% (inactive)
14,COc1cccc(S(=O)(=O)N2CCN(Cc3ccc4c(c3)OCO4)CC2)c1,75% (inactive)
15,Cc1ccc(CN(Cc2ccco2)C(=O)c2ccccc2Br)o1,47% (inactive)
16,O=C(NCC(c1cccnc1)N1CCc2ccccc2C1)C(=O)Nc1ccccc1F (centres undefined),75% (inactive)
17,Cc1ccc(-c2cc3ncc(C(=O)c4cc(Cl)c(C)cc4O)cn3n2)cc1,84% (inactive)
18,Cc1ccc2nc3sc(C(=O)Nc4ccc(F)cc4)cc3cc2c1,37% (active)
19,COc1ccc(CNC(=O)c2cc3cc4ccc(C)cc4nc3o2)cc1,74% (inactive)
20,CCC(C(=O)NCCC(C)C)N(C(=O)Cn1nnc(-c2ccc(C)cc2)n1)c1cccc(O)c1 (centres undefined),37% (active)
21,COc1cc(-c2nc(Cn3nnc(C(=O)Nc4ccccc4C)c3C)c(C)o2)cc(OC)c1OC,58% (inactive)
22,Cc1ccc(CNC(=O)c2c[nH]n3c(=O)c(Cc4ccc(F)cc4Cl)c(C)nc23)cc1,-13% (active)
